Laboratory results: publication PMC9911399, “Two distinct binding modes provide the RNA-binding protein RbFox with extraordinary sequence specificity”
Substitutions are numbered along the chain they refer to; changes in the protein carry UniProt numbers. Over roughly 16,000 sequences, “ka relative to ugcaugu” has its median near 0.096; the highest 2% begin near 0.35. The sample as a whole holds a higher share of the highest values than the screen did.

T1: RBFOX1 RRM RbFoxmut (Fox-RRM*) (Homo sapiens, UniProt Q9NWB1 109-208, R118D;E147R;N151S;E152T)
T1 sequence: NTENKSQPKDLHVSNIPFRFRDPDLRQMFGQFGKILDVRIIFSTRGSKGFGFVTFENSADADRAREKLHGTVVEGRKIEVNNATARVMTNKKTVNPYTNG

B1: GGCUGGU (DNA:RNA)
RNA: GGGAGACCGGAAUUCAGAUUGUCCGGCUGGUUUAAAUCCCGUCGUAGCCACCA
DNA 1: CAATCTGAATTCCGGTCTCCC
DNA 2: TGGTGGCTACGACGGGATT
B2: GAAGAAG (DNA:RNA)
RNA: B1 RNA with G26A, C27A, U28G, G29A, G30A, U31G
DNA 1: CAATCTGAATTCCGGTCTCCC
DNA 2: TGGTGGCTACGACGGGATT
B3: CACGUCA (DNA:RNA)
RNA: B1 RNA with G25C, G26A, U28G, G29U, G30C, U31A
DNA 1: CAATCTGAATTCCGGTCTCCC
DNA 2: TGGTGGCTACGACGGGATT
B4: CCUUCGA (DNA:RNA)
RNA: B1 RNA with G25C, G26C, C27U, G29C, U31A
DNA 1: CAATCTGAATTCCGGTCTCCC
DNA 2: TGGTGGCTACGACGGGATT
B5: GUGCUCC (DNA:RNA)
RNA: B1 RNA with G26U, C27G, U28C, G29U, G30C, U31C
DNA 1: CAATCTGAATTCCGGTCTCCC
DNA 2: TGGTGGCTACGACGGGATT
B6: CUGGGUG (DNA:RNA)
RNA: B1 RNA with G25C, G26U, C27G, U28G, G30U, U31G
DNA 1: CAATCTGAATTCCGGTCTCCC
DNA 2: TGGTGGCTACGACGGGATT
B7: CCUGGUG (DNA:RNA)
RNA: B1 RNA with G25C, G26C, C27U, U28G, G30U, U31G
DNA 1: CAATCTGAATTCCGGTCTCCC
DNA 2: TGGTGGCTACGACGGGATT
B8: UGUUGGG (DNA:RNA)
RNA: B1 RNA with G25U, C27U, U31G
DNA 1: CAATCTGAATTCCGGTCTCCC
DNA 2: TGGTGGCTACGACGGGATT
B9: UGGUGUG (DNA:RNA)
RNA: B1 RNA with G25U, C27G, G30U, U31G
DNA 1: CAATCTGAATTCCGGTCTCCC
DNA 2: TGGTGGCTACGACGGGATT
B10: UGGGGGG (DNA:RNA)
RNA: B1 RNA with G25U, C27G, U28G, U31G
DNA 1: CAATCTGAATTCCGGTCTCCC
DNA 2: TGGTGGCTACGACGGGATT
B11: UGGGGUG (DNA:RNA)
RNA: B1 RNA with G25U, C27G, U28G, G30U, U31G
DNA 1: CAATCTGAATTCCGGTCTCCC
DNA 2: TGGTGGCTACGACGGGATT
B12: UGGUCCG (DNA:RNA)
RNA: B1 RNA with G25U, C27G, G29C, G30C, U31G
DNA 1: CAATCTGAATTCCGGTCTCCC
DNA 2: TGGTGGCTACGACGGGATT
B13: UGGGUCC (DNA:RNA)
RNA: B1 RNA with G25U, C27G, U28G, G29U, G30C, U31C
DNA 1: CAATCTGAATTCCGGTCTCCC
DNA 2: TGGTGGCTACGACGGGATT
B14: UGUGGUG (DNA:RNA)
RNA: B1 RNA with G25U, C27U, U28G, G30U, U31G
DNA 1: CAATCTGAATTCCGGTCTCCC
DNA 2: TGGTGGCTACGACGGGATT
B15: UGGGUGU (DNA:RNA)
RNA: B1 RNA with G25U, C27G, U28G, G29U
DNA 1: CAATCTGAATTCCGGTCTCCC
DNA 2: TGGTGGCTACGACGGGATT
B16: UGGGUCG (DNA:RNA)
RNA: B1 RNA with G25U, C27G, U28G, G29U, G30C, U31G
DNA 1: CAATCTGAATTCCGGTCTCCC
DNA 2: TGGTGGCTACGACGGGATT
B17: UGGGUUG (DNA:RNA)
RNA: B1 RNA with G25U, C27G, U28G, G29U, G30U, U31G
DNA 1: CAATCTGAATTCCGGTCTCCC
DNA 2: TGGTGGCTACGACGGGATT
B18: GGUUCAA (DNA:RNA)
RNA: B1 RNA with C27U, G29C, G30A, U31A
DNA 1: CAATCTGAATTCCGGTCTCCC
DNA 2: TGGTGGCTACGACGGGATT
B19: CCGCUAC (DNA:RNA)
RNA: GGGAGACCGGAAUUCAGAUUGUCCCCGCUACUUAAAUCCCGUCGUAGCCACCA
DNA 1: CAATCTGAATTCCGGTCTCCC
DNA 2: TGGTGGCTACGACGGGATT
B20: UGUACUC (DNA:RNA)
RNA: B19 RNA with C25U, C26G, G27U, C28A, U29C, A30U
DNA 1: CAATCTGAATTCCGGTCTCCC
DNA 2: TGGTGGCTACGACGGGATT

target: T1, RBFOX1 RRM RbFoxmut (Fox-RRM*); experiment: EMSA; HiTS-Eq, 1 nM pool, 10 min; buffer printed only for the single-RNA assays: 10 mM Tris pH 7.5, 150 mM NaCl, 3.4 mM EDTA, 0.001% NP-40, 30 C; settings: tags: His6 N-terminal (pET28a); label: 5' 32P
Procedure, shortened: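 Purified RbFox RRM, wild type or mutant, was incubated for 10 min in 50 µL with 1 nM of a 5′-radiolabelled RNA pool carrying 7 randomized nucleotides, whose flanks were annealed to DNA oligonucleotides, over a series of increasing protein concentrations. Unbound RNA was resolved on 8% native PAGE, cut out, reverse-transcribed, barcoded by PCR and sequenced on an Illumina HiSeq 2500. Relative association constants were derived from changes in read counts for each RNA species versus the control reaction and normalised to the cognate motif.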

Row | Binder | binding signal
1 | B1 | 0.14 KA relative to UGCAUGU
2 | B2 | 0.0975 KA relative to UGCAUGU
3 | B3 | 0.124 KA relative to UGCAUGU
4 | B4 | 0.0928 KA relative to UGCAUGU
5 | B5 | 0.0573 KA relative to UGCAUGU
6 | B6 | 0.347 KA relative to UGCAUGU
7 | B7 | 0.109 KA relative to UGCAUGU
8 | B8 | 0.0997 KA relative to UGCAUGU
9 | B9 | 0.498 KA relative to UGCAUGU
10 | B10 | 0.0903 KA relative to UGCAUGU
11 | B11 | 0.38 KA relative to UGCAUGU
12 | B12 | 0.265 KA relative to UGCAUGU
13 | B13 | 0.149 KA relative to UGCAUGU
14 | B14 | 0.273 KA relative to UGCAUGU
15 | B15 | 0.305 KA relative to UGCAUGU
16 | B16 | 0.375 KA relative to UGCAUGU
17 | B17 | 0.947 KA relative to UGCAUGU
18 | B18 | 0.0825 KA relative to UGCAUGU
19 | B19 | 0.129 KA relative to UGCAUGU
20 | B20 | 0.0695 KA relative to UGCAUGU
